Here are results for 1 compound from ChEMBL document CHEMBL2218924, “A broad activity screen in support of a chemogenomic map for kinase signalling research and drug discovery” (Biochem J, 2013).

Assay [1] addresses T1, Serine/threonine-protein kinase TBK1 (Homo sapiens) (UniProt Q9UHD2).
T1 sequence (whole entry): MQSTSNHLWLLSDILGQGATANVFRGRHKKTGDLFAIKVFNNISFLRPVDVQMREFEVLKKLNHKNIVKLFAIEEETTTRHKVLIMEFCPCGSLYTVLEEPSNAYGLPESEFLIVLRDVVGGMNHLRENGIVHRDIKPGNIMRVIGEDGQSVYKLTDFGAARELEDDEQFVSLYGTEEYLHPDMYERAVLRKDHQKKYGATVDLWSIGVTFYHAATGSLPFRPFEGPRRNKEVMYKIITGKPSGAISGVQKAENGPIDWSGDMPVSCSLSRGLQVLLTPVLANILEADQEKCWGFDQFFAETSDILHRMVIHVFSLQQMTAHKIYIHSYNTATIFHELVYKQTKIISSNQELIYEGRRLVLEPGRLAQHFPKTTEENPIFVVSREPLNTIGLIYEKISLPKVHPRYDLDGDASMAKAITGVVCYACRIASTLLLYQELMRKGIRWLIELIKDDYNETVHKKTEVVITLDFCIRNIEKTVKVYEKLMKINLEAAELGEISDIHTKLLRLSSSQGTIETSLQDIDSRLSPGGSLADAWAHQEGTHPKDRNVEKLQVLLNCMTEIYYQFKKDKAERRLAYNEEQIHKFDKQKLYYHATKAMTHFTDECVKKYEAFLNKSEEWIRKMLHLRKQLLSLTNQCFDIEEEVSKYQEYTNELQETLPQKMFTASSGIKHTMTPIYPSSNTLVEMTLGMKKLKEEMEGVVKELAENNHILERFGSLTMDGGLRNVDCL
Particulars: at 10 µM.

Assay [2] deals with T2, TGF-beta receptor type-1 (Homo sapiens) (UniProt P36897).
T2 sequence (whole entry): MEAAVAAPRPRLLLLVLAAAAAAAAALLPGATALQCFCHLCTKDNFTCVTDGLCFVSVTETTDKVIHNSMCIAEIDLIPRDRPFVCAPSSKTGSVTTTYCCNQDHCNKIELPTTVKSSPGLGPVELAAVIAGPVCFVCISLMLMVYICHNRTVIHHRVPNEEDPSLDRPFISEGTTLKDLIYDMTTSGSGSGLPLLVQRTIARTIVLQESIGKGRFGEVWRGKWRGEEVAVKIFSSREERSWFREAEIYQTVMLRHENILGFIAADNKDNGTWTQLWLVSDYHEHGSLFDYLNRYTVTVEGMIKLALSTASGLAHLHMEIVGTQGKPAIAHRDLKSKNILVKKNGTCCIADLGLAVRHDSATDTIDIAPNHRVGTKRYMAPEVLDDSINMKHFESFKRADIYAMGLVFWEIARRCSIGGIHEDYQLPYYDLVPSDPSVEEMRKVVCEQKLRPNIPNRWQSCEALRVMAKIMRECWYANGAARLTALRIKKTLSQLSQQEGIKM
Particulars: at 1 µM.

Assay [3] addresses T2, TGF-beta receptor type-1 (Homo sapiens). Particulars: at 10 µM.
Assay [4] deals with Insulin-like growth factor 1 receptor (Homo sapiens) (UniProt P08069). To be noted: at 1 µM.
Insulin-like growth factor 1 receptor (Homo sapiens), sequence (P08069 31-736 limits assumed): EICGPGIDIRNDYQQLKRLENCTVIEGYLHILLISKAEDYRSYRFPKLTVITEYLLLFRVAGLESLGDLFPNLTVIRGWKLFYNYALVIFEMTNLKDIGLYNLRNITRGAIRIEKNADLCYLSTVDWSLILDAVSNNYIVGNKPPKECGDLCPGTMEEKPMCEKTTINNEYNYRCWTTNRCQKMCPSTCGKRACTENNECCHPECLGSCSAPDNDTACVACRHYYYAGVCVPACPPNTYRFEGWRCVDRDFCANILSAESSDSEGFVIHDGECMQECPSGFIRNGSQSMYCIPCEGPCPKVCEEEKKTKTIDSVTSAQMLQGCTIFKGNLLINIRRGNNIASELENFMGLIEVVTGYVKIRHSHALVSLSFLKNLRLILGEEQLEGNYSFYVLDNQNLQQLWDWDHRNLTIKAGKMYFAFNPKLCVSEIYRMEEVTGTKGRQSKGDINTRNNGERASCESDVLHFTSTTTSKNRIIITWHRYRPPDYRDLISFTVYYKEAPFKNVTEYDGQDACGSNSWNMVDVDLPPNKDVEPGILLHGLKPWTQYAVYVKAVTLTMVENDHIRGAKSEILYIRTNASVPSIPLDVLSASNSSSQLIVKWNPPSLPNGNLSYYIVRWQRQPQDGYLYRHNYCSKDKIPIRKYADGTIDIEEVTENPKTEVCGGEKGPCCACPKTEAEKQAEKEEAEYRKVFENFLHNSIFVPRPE
Insulin-like growth factor 1 receptor (Homo sapiens), sequence (P08069 741-1367 limits assumed): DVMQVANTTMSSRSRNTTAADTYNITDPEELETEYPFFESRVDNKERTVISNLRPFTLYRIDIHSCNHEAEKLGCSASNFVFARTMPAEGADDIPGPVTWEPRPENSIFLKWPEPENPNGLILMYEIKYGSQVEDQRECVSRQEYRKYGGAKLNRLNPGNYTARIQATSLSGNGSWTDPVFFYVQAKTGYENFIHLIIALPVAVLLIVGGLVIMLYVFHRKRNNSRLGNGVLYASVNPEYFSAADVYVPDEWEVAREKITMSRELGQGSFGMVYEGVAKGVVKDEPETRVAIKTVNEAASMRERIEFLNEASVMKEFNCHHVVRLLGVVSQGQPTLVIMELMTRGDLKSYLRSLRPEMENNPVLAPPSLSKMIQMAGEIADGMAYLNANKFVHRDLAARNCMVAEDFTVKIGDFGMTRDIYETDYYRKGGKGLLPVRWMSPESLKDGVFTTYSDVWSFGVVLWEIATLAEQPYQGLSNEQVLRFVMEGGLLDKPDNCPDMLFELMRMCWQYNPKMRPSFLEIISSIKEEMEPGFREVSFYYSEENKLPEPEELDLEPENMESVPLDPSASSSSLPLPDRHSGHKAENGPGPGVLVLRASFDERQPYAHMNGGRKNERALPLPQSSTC
The target is the same in assay [5]. To be noted: at 10 µM.
Assay [6] concerns the target T3, Inhibitor of nuclear factor kappa-B kinase subunit alpha (Homo sapiens) (UniProt O15111).
T3 sequence (whole entry): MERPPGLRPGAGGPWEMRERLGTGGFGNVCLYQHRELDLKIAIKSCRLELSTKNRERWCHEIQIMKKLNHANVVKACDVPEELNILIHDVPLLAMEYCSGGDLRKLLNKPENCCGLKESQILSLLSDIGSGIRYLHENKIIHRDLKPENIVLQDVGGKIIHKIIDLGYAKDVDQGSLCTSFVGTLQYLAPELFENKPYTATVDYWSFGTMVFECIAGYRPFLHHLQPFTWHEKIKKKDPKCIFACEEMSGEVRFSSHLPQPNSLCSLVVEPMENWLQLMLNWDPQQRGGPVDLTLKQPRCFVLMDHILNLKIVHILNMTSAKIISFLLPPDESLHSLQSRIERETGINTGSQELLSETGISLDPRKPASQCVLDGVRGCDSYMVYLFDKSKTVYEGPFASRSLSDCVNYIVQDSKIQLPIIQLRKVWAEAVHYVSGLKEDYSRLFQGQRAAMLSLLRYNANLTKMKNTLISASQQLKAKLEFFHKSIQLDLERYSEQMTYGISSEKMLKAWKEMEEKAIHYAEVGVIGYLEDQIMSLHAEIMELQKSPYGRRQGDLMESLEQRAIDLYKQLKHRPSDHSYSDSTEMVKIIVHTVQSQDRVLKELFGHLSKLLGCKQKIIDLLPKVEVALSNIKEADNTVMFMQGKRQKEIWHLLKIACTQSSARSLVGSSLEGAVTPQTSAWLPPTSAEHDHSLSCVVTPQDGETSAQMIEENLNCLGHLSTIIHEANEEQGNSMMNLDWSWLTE
To be noted: at 1 µM.

The target of assay [7] is T3, Inhibitor of nuclear factor kappa-B kinase subunit alpha (Homo sapiens). Particulars: at 10 µM.
The target in assay [8] is T4, Inhibitor of nuclear factor kappa-B kinase subunit beta (Homo sapiens) (UniProt O14920).
T4 sequence (whole entry): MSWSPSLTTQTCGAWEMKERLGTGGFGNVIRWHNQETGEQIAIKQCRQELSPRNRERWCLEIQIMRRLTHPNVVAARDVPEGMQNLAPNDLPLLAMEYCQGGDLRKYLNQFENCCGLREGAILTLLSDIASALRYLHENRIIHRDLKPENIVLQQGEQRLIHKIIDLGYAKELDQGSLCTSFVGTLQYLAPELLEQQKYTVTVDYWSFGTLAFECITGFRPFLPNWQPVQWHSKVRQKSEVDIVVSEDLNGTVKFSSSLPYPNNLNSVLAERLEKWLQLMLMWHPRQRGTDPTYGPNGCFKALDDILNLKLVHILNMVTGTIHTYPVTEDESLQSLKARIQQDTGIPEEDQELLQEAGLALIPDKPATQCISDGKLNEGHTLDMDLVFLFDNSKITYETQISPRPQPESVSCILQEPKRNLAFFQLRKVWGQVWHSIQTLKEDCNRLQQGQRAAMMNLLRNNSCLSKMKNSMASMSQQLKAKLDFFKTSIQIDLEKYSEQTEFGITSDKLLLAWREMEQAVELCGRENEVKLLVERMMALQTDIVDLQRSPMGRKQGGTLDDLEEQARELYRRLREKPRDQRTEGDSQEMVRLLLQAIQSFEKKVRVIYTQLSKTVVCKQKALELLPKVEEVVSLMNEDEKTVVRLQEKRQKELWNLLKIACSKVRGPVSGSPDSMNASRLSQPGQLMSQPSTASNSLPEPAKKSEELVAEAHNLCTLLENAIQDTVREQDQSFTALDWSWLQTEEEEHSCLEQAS
Particulars: at 1 µM.

Assay [9] concerns the target T4, Inhibitor of nuclear factor kappa-B kinase subunit beta (Homo sapiens). To be noted: at 10 µM.
The target in assay [10] is Insulin receptor (Homo sapiens) (UniProt P06213). Particulars: at 1 µM.
Insulin receptor (Homo sapiens), sequence (P06213 28-758 limits assumed): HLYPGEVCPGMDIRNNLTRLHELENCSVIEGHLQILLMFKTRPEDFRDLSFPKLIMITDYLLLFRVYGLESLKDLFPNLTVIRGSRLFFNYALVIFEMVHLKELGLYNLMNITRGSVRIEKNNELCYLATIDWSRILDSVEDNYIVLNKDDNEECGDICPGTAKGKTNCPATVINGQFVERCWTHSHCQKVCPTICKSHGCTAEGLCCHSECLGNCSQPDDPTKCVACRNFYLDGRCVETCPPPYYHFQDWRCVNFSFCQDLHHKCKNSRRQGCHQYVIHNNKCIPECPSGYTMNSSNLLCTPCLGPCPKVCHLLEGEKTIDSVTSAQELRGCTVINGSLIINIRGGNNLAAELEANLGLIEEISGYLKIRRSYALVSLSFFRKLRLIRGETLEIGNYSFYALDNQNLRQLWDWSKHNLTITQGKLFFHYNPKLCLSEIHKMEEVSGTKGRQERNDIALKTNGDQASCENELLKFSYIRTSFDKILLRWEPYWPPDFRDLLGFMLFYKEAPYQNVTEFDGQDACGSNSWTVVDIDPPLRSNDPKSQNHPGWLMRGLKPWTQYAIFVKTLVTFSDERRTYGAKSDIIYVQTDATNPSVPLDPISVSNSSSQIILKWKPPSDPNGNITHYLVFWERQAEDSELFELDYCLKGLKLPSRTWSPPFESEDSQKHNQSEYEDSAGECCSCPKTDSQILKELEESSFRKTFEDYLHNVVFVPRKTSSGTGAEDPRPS
Insulin receptor (Homo sapiens), sequence (P06213 763-1382 limits assumed): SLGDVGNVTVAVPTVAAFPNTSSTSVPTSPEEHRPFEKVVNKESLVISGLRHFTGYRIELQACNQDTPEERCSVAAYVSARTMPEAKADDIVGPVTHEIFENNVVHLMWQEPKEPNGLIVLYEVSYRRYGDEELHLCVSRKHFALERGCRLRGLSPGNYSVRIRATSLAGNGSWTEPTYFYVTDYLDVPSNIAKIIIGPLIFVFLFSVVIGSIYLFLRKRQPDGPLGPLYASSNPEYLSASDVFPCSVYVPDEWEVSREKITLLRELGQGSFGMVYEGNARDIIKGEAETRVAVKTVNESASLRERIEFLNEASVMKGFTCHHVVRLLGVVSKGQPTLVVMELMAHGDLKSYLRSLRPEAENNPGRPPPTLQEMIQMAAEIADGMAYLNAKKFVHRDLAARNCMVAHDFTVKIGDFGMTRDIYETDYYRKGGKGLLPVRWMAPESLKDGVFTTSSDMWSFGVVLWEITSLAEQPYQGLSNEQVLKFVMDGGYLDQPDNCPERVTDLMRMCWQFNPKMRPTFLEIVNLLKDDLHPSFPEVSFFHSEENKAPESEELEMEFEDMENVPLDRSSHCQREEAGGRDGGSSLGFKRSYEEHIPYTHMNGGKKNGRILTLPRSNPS

With `O=C1NC(=O)/C(=C\c2ccc3nccnc3c2)S1`, the residual activity turned out to be 27% in assay [1]; 92% in assay [2]; 75% in [3]; 105% in [4]; 89% in assay [5]; 100% in assay [6]. Also, the residual activity in assay [7] worked out at 54%; in assay [8], 102%; in [9] it was 69%; in assay [10], 107%.
